This is part of a sample that, as a whole, favours compounds with a hit. Of some 83,000 tested, about 20% had one in any assay.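 96-well plates, one dose, 48 hours. Percent growth reported; active if below 10.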 Activity calls are given as the source filed them.
Key:
Test in all cases: NCI-60 one-dose screen, 48 h (100 = growth as untreated, 0 = no growth, -100 = all killed)
Conditions in all cases: 10 µM
[1] = tested on: SK-MEL-2 melanoma
[2] = tested on: SN12C renal
[3] = tested on: TK-10 renal
[4] = tested on: ACHN renal
[5] = tested on: CAKI-1 renal
[6] = tested on: A498 renal
[7] = tested on: MOLT-4 leukemia
[8] = tested on: SR leukemia
[9] = tested on: RPMI-8226 leukemia
[10] = tested on: OVCAR-8 ovarian
[11] = tested on: OVCAR-5 ovarian
[12] = tested on: OVCAR-4 ovarian
[13] = tested on: SK-OV-3 ovarian
[14] = tested on: IGROV1 ovarian
[15] = tested on: OVCAR-3 ovarian
[16] = tested on: HS 578T breast
[17] = tested on: NCI/ADR-RES ovarian
[18] = tested on: UO-31 renal
[19] = tested on: CCRF-CEM leukemia
[20] = tested on: EKVX NSCLC

Measured: growth

COc1cc(-c2cc(-c3ccc(C)cc3)nc3nc(N)[nH]c(=O)c23)ccc1Oc1ccnc2cc(Cl)ccc12
inactive: [1] 93% | [2] 74.2% | [3] 120% | [4] 93.4% | [5] 83.2% | [6] 73.4% | [7] 49.1% | [8] 50.9% | [9] 60.1% | [10] 79.5% | [11] 115% | [12] 66.3% | [13] 95.3% | [14] 77.9% | [15] 84.1% | [16] 91.2% | [17] 100%

O=[N+]([O-])c1ccc(Br)o1
inactive: [1] 94.4% | [18] 90% | [3] 96.4% | [4] 100% | [5] 98.3% | [6] 102% | [19] 114% | [7] 106% | [8] 108% | [9] 106% | [10] 108% | [11] 95.4% | [12] 122% | [13] 104% | [14] 101% | [15] 111% | [16] 113% | [17] 99.5%

CCCCc1ccc(NC(=O)N(CCCl)N=O)cc1
inactive: [1] 94.8% | [2] 96.1% | [3] 105% | [4] 106% | [5] 99.3% | [6] 103% | [7] 98.7% | [8] 30.9% | [9] 98.6% | [10] 96.7% | [11] 104% | [12] 108% | [13] 95.3% | [14] 97.2% | [15] 105% | [16] 111% | [17] 115%

Cc1ccc([P+](Cc2ccccc2)(c2ccccc2)c2ccccc2)cc1
inactive: [2] 19.3% | [3] 12.3% | [4] 60.6% | [5] 76.7% | [6] 23% | [19] 13.6% | [11] 31.7% | [13] 21.3% | [15] 19.2% | [16] 44.8% | [17] 101%
active: [1] -29.1% | [7] 6.83% | [8] -11.9% | [9] -32.1% | [10] 3.59% | [12] 3.46% | [14] 0.953%

CCc1ccc(-c2nnc(COc3ccc(-c4nc5ccccc5[nH]4)cc3OC)o2)cc1
inactive: [1] 96.7% | [2] 21.7% | [18] 56.8% | [3] 16.7% | [5] 60.1% | [6] 88.8% | [19] 61.8% | [7] 71.8% | [9] 52.1% | [10] 40.9% | [11] 96.6% | [13] 100% | [14] 53.6% | [16] 14.4% | [17] 69.2%
active: [8] -8.81% | [12] -36.2%

COc1ccc(-c2nc(SCC(=O)c3ccc(Br)cc3)[nH]c(=O)c2C#N)cc1
inactive: [20] 107% | [2] 112%

CCOc1nc(-c2ccccc2)cc2c(O)c(C(=O)NC(C)C)[nH]c(=O)c12
inactive: [20] 105% | [2] 114%

COc1ccc(-c2nc(NC(=O)CS(=O)(=O)c3ccc(F)cc3)sc2C)cc1
active: [9] -0.965%
inactive: [2] 55.5% | [18] 26.8% | [3] 98.4% | [4] 73.5% | [5] 51.8% | [6] 93.6% | [19] 21.2% | [7] 35.5% | [8] 32.5% | [11] 95.4% | [12] 69.8% | [13] 73.6% | [14] 54.5% | [15] 56% | [16] 79.5% | [17] 50.6%

O=C1/C(=C/c2ccc(O)cc2)Cc2ccc(Cl)cc21
inactive: [2] 77.8% | [18] 45.2% | [3] 127% | [4] 80% | [5] 68.3% | [6] 121% | [19] 67.7% | [7] 70.3% | [8] 117% | [9] 120% | [10] 86.3% | [11] 111% | [12] 85.5% | [13] 111% | [14] 18.8% | [15] 93% | [16] 95.4% | [17] 94.2%

Cc1cccc2c(Nc3ccc(NS(C)(=O)=O)cc3)c3ccc([N+](=O)[O-])cc3nc12
active: [2] 7.61% | [4] -11.4% | [5] 6.69% | [6] -11.2% | [19] -9.83% | [7] -5.36% | [8] 2.56% | [9] 0.668% | [10] 2.24% | [14] -27.4% | [15] -28.9%
inactive: [18] 10.5% | [3] 20.7% | [11] 49.9% | [12] 16.6% | [13] 38.3% | [16] 56.6% | [17] 66.6%

CC(=O)O[C@H]1CC[C@@]2(C)[C@@H](CC[C@@H]3[C@@H]2CC[C@]2(C)C=C(C=O)C[C@@H]32)C1
active: [19] -20.8% | [7] -29.1% | [8] 2.16% | [9] 8.64%
inactive: [2] 58.9% | [18] 93% | [3] 120% | [4] 95% | [5] 91% | [6] 94.9% | [10] 24.9% | [11] 71.8% | [12] 70.4% | [13] 113% | [14] 60.2% | [15] 57.8% | [16] 105% | [17] 70.5%

COc1ccc(-c2csc(NC(=O)CO[N+](=O)[O-])n2)cc1
inactive: [2] 102% | [18] 83.1% | [3] 106% | [4] 101% | [5] 95.2% | [6] 126% | [19] 97.9% | [7] 93.1% | [8] 96.1% | [9] 106% | [10] 96.1% | [11] 113% | [12] 103% | [13] 108% | [14] 97.9% | [15] 101% | [16] 104% | [17] 99.6%

Cc1[nH]nc2c(=S)[nH]c(=O)[nH]c12
inactive: [18] 93.4% | [3] 108% | [4] 104% | [5] 101% | [6] 100% | [19] 97.8% | [7] 105% | [8] 113% | [9] 101% | [10] 99.1% | [11] 99.4% | [12] 99.6% | [13] 109% | [14] 111% | [15] 110% | [16] 105% | [17] 100%

Cc1nc2sccn2c1-c1csc(Nc2cccc(Cl)c2C)n1
inactive: [2] 59.4% | [18] 51.2% | [3] 54.6% | [4] 60.3% | [5] 51.4% | [6] 36.1% | [19] 47.1% | [7] 40.2% | [8] 17.7% | [9] 45% | [11] 77.9% | [12] 45.7% | [13] 79.1% | [14] 62% | [15] 64.3% | [16] 53.1% | [17] 41.6%

COc1ccc(-c2[nH]ncc2/C=C/c2cc(C(F)(F)F)[nH]c(=O)n2)cc1
inactive: [2] 96.2% | [18] 87.1% | [3] 94.8% | [4] 92.6% | [5] 102% | [6] 89.3% | [19] 73% | [7] 86% | [8] 71.9% | [9] 96.5% | [10] 102% | [11] 100% | [12] 93.6% | [13] 100% | [14] 93.1% | [15] 95.1% | [16] 106% | [17] 105%

C=CCOc1ccc2c(c1)CC=C1[C@@H]2CC[C@]2(C)C(=O)/C(=N/O)C[C@@H]12
inactive: [2] 88.3% | [18] 86% | [3] 72.3% | [4] 55.4% | [5] 50.4% | [6] 96.6% | [19] 30.9% | [7] 46% | [8] 23.9% | [9] 40.6% | [10] 91.2% | [11] 50.6% | [12] 73.3% | [13] 121% | [14] 97.1% | [15] 108% | [16] 99.2% | [17] 83.1%

CC1(CO)CCCC12OCCO2 (configuration not stated)
inactive: [2] 100% | [18] 93.7% | [3] 107% | [5] 101% | [6] 94.1% | [19] 97.3% | [7] 107% | [8] 93.3% | [9] 100% | [10] 106% | [11] 97.3% | [12] 111% | [13] 111% | [14] 104% | [15] 108% | [16] 119% | [17] 113%

NC1CCC(Nc2nc(NCc3ccc(-c4ccccc4O)nc3)c3ncn(C4CCCC4)c3n2)CC1 (configuration not stated)
inactive: [18] 14.2% | [5] 14.1% | [11] 19.3% | [17] 10.3%
active: [20] -20.1% | [3] 0.221% | [4] -3.2% | [6] -82.1% | [19] -5.6% | [7] -11.2% | [8] -41.3% | [9] -28% | [10] 7.26% | [12] 6.5% | [13] 8.5% | [14] 8.35% | [15] -6.34% | [16] 8.94%

Nc1ccc(C2=CC(c3ccc(Cl)cc3)N3C=CSC3=N2)cc1 (configuration not stated)
active: [2] -45.2% | [18] -96% | [3] -30.1% | [4] -100% | [5] -19.5% | [6] -93.5% | [7] -11% | [8] -11.5% | [9] -21.3% | [10] -1.84% | [11] -66.1% | [12] 0.424% | [13] -51% | [14] -88.8% | [15] -63.1%
inactive: [16] 16.8% | [17] 31.6%

— PubChem BioAssay (NCI)
